# Records with an inconclusive call do not appear. A call without a number means that no potency is given here. Activity calls are given as the source filed them. Calls follow the shape of the dose curve; as a rule, active = well fitted inhibition curve with a large enough effect; inconclusive = small, poorly fitted or top-dose-only effect; inactive = no such curve, though single readings can be large or run the other way.
# Biological target: Cytochrome P450 2C9 (Homo sapiens) (UniProt P11712)
# Test: qHTS Assay for Inhibitors and Substrates of Cytochrome P450 2C9 (AID 883); also: nearly all actives have a fitted effect of over 60% in size
# Settings: recombinant CYP2C9, luciferin-H luminescence, 60 min; series mostly up to 57.1 µM
# Experimental: NIH Molecular Libraries Screening Centers Network [MLSCN] NIH Chemical Genomics Center [NCGC] MLSCN Grant: None NCGC Assay Overview: The P450 gene superfamily is involved in the metabolism and clearance of xenobiotics. This assay used human CYP2C9 to measure the hydroxylation of deoxyluciferin (Luciferin-H; P450 Glo-Buffer) to luciferin. The luciferin is then measured by luminescence after the addition of a luciferase detection reagent. Luciferin-H concentration in the assay was equal to its Michaelis constant KM for CYP2C9. Inhibitors and some substrates limit the production of luciferin, and decrease measured luminescence.
# NCGC Assay Protocol Summary: Two uL of enzyme and substrate mix (final concentrations: 10nM CYP2C9, 100uM Luciferin-H, 25mM KPO4) were dispensed into a white, solid bottom 1536-well microtiter plate. 23nL of compound was transferred by a pin tool. The plate was incubated at 37C for 10 min. Two uL of an NADPH regeneration solution (Promega supplied reagent) was dispensed and the reaction was allowed to continue for 60 min at 37C. Then the reaction was stopped by reconstituted P450 Glo-Buffer. After another 20 min of incubation the plate was read on the ViewLux (Perkin Elmer) at 60 sec exposure and 2x2 binning. This protocol was carried out with Promega-Glo reagents and further information can be found at http://www.promega.com/tbs/tb325/tb325.pdf. Data were normalized to the to AC100 inhibition (57uM sulphaphenazole). Keywords: P450, CYP2C9, Luciferase, MLSMR, MLSCN, NIH Roadmap, qHTS, NCGC
# Potency is read from the fitted curve at half-maximal effect.
# Sequence of Cytochrome P450 2C9 (Homo sapiens) (P11712 whole entry, looked up): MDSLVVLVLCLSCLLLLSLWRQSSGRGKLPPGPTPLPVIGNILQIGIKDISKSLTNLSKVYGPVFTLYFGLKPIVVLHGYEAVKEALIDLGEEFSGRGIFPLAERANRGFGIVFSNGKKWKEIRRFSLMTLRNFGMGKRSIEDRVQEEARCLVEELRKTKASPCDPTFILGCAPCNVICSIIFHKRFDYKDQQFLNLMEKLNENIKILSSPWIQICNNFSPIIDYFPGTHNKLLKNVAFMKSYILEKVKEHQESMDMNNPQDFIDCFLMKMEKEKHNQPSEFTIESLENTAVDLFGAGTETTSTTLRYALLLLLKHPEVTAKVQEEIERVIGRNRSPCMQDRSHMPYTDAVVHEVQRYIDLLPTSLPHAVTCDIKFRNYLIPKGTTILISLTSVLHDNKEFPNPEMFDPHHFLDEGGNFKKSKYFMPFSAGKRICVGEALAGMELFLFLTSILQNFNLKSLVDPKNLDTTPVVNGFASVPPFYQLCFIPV
row,Structure (SMILES),Potency
1,O=S(=O)(c1cccc2c(Cl)cccc12)N1CCCNCC1,inactive
2,Cc1nc(N=Nc2ccc(C(=O)O)cc2)c(COP(=O)(O)O)c(C=O)c1O,inactive
3,NC(N)=NC(N)=Nc1cccc(Cl)c1,inactive
4,O=C(O)Cc1c[nH]c2ccc(O)cc12,inactive
5,CC[C@H](NC(=O)c1c(C)c(-c2ccccc2)nc2ccccc12)c1ccccc1,12.6 µM (active)
6,C[C@H](NC(=O)/C(C#N)=C/c1ccc(O)c(O)c1)c1ccccc1,inactive
7,Nc1ccc2c3c(cccc13)C(=O)NC2=O,inactive
8,O=C(O)c1ccccc1Nc1cccc(OCc2ccc3ccccc3n2)c1,31.6 µM (active)
9,Cc1nc(N=Nc2cc(S(=O)(=O)O)c3cc([N+](=O)[O-])cc(S(=O)(=O)O)c3c2)c(COP(=O)(O)O)c(C=O)c1O,inactive
10,O=c1onc2cnc3ccccc3n12,inactive
11,CNc1cc(NS(=O)(=O)c2ccc(N)cc2)nc(NC)n1,2 µM (active)
12,N[C@H](C(=O)O)c1cc(O)cc(O)c1,inactive
13,NC/C=C\C(=O)O,inactive
14,C=C1C(=O)O[C@@H]2[C@H]3O[C@]3(C)CCC=C(C)CC[C@@H]12,inactive
15,CNC(=O)c1cc2c(cn1)[nH]c1ccccc12,inactive
16,CCn1c(=O)[nH]c2cc(Cl)c(Cl)cc21,inactive
17,O=C(c1ccc2c(c1)OCCO2)N1CCCCC1,inactive
18,NC(=O)c1ccccc1,inactive
19,O=C(O)c1cccnc1C(=O)O,inactive
20,CCCn1c(=O)c2[nH]c(C3CCCC3)nc2n(CCC)c1=O,inactive

row,Structure (SMILES),Potency
1,O=[N+]([O-])c1cccc2c(Br)[nH]nc12,inactive
2,C[C@](Cc1ccc(O)c(O)c1)(NN)C(=O)O,inactive
3,CCCc1c(-c2ccc(O)cc2)nn(-c2ccc(O)cc2)c1-c1ccc(O)cc1,3.16 µM (active)
4,Oc1cc(O)c2c(c1)O[C@H](c1ccc(O)c(O)c1)[C@@H](O)C2,inactive
5,NC[C@@H]1O[C@H](c2ccccc2)Cc2c1ccc(O)c2O,6.31 µM (active)
6,Cn1cc(C(=O)OCC2CCN(CCNS(C)(=O)=O)CC2)c2ccccc21,inactive
7,NC(N)=NC(N)=Nc1ccccc1,inactive
8,O=C(O)c1cc2cc(F)ccc2[nH]1,inactive
9,CC[N+](CC)(CC)CC(=O)Nc1c(C)cccc1C,inactive
10,O=c1[nH]ccc2c(O)cccc12,inactive
11,O=[N+]([O-])c1cccc2cn[nH]c12,inactive
12,COc1cc(/C=C(\C#N)C(=O)c2ccc(O)c(O)c2)cc(I)c1O,0.501 µM (active)
13,OC1(c2ccc(Cl)cc2)CCN(Cc2c[nH]c3ccccc23)CC1,inactive
14,COc1ccc(NC(=O)c2ccc(-c3ccc(-c4noc(C)n4)cc3C)cc2)cc1N1CCN(C)CC1,7.94 µM (active)
15,CCCCCCCC/C=C\CCCCCCCC(=O)NCCc1ccc(O)c(O)c1,1.58 µM (active)
16,N#Cc1cc2nc(O)c(O)nc2cc1[N+](=O)[O-],inactive
17,CCCCCCN(CCCCCC)C(=O)Cc1c(-c2ccc(F)cc2)[nH]c2ccccc12,inactive
18,Oc1ccc(Cn2cc[nH]c2=S)cc1,inactive
19,CC(=O)C(C)=O,inactive
20,COCc1nc2c([nH]1)c(=O)n(C)c(=O)n2CC(C)C,inactive

# — PubChem BioAssay (NCATS)
